Experimental data as given in PubChem BioAssay AID1159580 (chemical genetic matrix, 2015).
Screen size: about 5,500 compounds; about 2,000 (36%) were called active. Another 18% or so got no clear call; they are omitted. Cut-off read from the data, not from the text of the source: active = normalized growth mostly below about 0.91 (no sharp cut-off); inconclusive = no clear call, values can overlap the other calls; inactive = mostly above about 0.92. This is one part of the list.

Experiment: chemical genetic growth profiling, strain panel (AID 1159580);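 note: tested at 20 µM; growth read once vehicle control cultures reached saturation at 30 °C; 1 = growth at the plate median or of vehicle wells; lower values mean less growth of the strain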
Conditions: S. cerevisiae deletion strains, growth OD
[1] = locus YAL013W, strain DEP1, hits give low values
[2] = locus YJR075W, strain HOC1, hits give low values
[3] = locus YMR307W, strain GAS1, hits give low values
[4] = locus YNL153C, strain GIM3, hits give low values
[5] = locus YNL322C, strain KRE1, hits give low values
[6] = locus YAL040C, strain CLN3, hits give low values
[7] = locus YCL061C, strain MRC1 (second series), hits give low values
[8] = locus YDR150W, strain NUM1, hits give low values
[9] = locus YDR363W, strain ESC2, hits give low values
[10] = locus YER002W, strain NOP16, hits give low values
[11] = locus YGR078C, strain PAC10, hits give low values
[12] = locus YNL175C, strain NOP13, hits give low values
[13] = locus YNL197C, strain WHI3, hits give low values
[14] = locus YNL224C, strain SQS1, hits give low values
[15] = locus YOR083W, strain WHI5 (second series), hits give low values

Measured: normalized growth

CCC1C2CC3C4N(C)c5ccccc5C45CC(C2C5OC(C)=O)N3C1OC(C)=O (configuration not stated)
inactive: [1] 1.01 | locus YBR021W, strain FUR4, hits give low values 1.01 | locus YBR229C, strain ROT2, hits give low values 1 | locus YCL029C, strain bik1, hits give low values 1.02 | locus YDL035C, strain GPR1, hits give low values 1.02 | locus YDL074C, strain BRE1, hits give low values 1.04 | locus YDL101C, strain DUN1, hits give low values 1.01 | locus YDL134C, strain PPH21, hits give low values 1.02 | locus YDL185W, strain tfp1, hits give low values 1.02 | locus YDL192W, strain arf1, hits give low values 1.01 | locus YDR101C, strain arx1, hits give low values 1.01 | locus YDR162C, strain NBP2, hits give low values 1.01 | locus YDR318W, strain mcm21, hits give low values 1.01 | locus YDR388W, hits give low values 1.03 | locus YDR502C, strain sam2, hits give low values 1.02 | locus YEL061C, strain CIN8, hits give low values 1.01 | locus YER110C, hits give low values 1.03 | locus YER155C, strain BEM2, hits give low values 1 | locus YER167W, strain BCK2, hits give low values 1.02 | locus YGL078C, strain dbp3, hits give low values 1 | locus YGL086W, strain mad1, hits give low values 0.997 | locus YGL248W, strain PDE1, hits give low values 1.01 | locus YGR135W, strain pre9, hits give low values 1.01 | locus YGR252W, strain gcn5, hits give low values 1.02 | locus YHR030C, strain SLT2, hits give low values 1.02 | locus YHR079C, strain IRE1 (second series), hits give low values 1 | locus YHR094C, strain hxt1, hits give low values 1.01 | locus YHR129C, strain ARP1, hits give low values 1.02 | locus YHR200W, strain rpn10, hits give low values 1.02 | locus YIL066C, strain RNR3, hits give low values 1.02 | locus YIL073C, strain SPO22, hits give low values 1.08 | locus YIL125W, strain kgd1, hits give low values 1.03 | locus YIR030C, strain dcg1, hits give low values 1.01 | locus YJL095W, strain BCK1, hits give low values 1.01 | locus YJL134W, strain LCB3, hits give low values 1.02 | locus YJL168C, strain set2, hits give low values 1.02 | locus YJL187C, strain SWE1 (second series), hits give low values 1.01 | locus YJR043C, strain POL32, hits give low values 1.01 | [2] 1.04 | locus YKL009W, strain mrt4, hits give low values 1.02 | locus YKL068W, hits give low values 1 | locus YKL085W, strain MDH1 (second series), hits give low values 0.995 | locus YKL085W, strain MDH1, hits give low values 0.995 | locus YKR001C, strain vps1, hits give low values 1.03 | locus YLR039C, strain RIC1, hits give low values 1.07 | locus YLR058C, strain SHM2, hits give low values 1.01 | locus YLR102C, strain apc9, hits give low values 1.03 | locus YLR262C, strain YPT6, hits give low values 1.09 | locus YLR268W, strain sec22, hits give low values 1.02 | locus YLR330W, strain CHS5, hits give low values 1.02 | locus YLR342W, strain FKS1 (second series), hits give low values 1.03 | locus YLR371W, strain rom2, hits give low values 1.01 | locus YLR418C, strain cdc73, hits give low values 1.04 | locus YML016C, strain PPZ1, hits give low values 1.01 | locus YML032C, strain rad52, hits give low values 1.02 | locus YML124C, strain tub3, hits give low values 1.01 | locus YMR078C, strain ctf18, hits give low values 0.999 | locus YMR223W, strain ubp8, hits give low values 1.01 | locus YMR263W, strain SAP30, hits give low values 1.01 | [3] 0.992 | locus YNL067W, strain RPL9B, hits give low values 1.02 | locus YNL128W, strain TEP1, hits give low values 1.01 | [4] 1 | locus YNL233W, strain BNI4, hits give low values 1.02 | locus YNL250W, strain rad50, hits give low values 1.01 | locus YNL271C, strain bni1, hits give low values 1.01 | locus YNL298W, strain CLA4, hits give low values 1.02 | locus YNL307C, strain MCK1, hits give low values 1.02 | [5] 1.01 | locus YNR052C, strain pop2, hits give low values 1.02 | locus YOL006C, strain TOP1, hits give low values 1.14 | locus YOL012C, strain htz1 0.814 | locus YOL147C, strain pex11, hits give low values 1.02 | locus YOR061W, strain CKA2, hits give low values 1.01 | locus YOR069W, strain VPS5, hits give low values 1.01 | locus YOR136W, strain idh2, hits give low values 1.02 | locus YOR144C, strain elg1, hits give low values 1.01 | locus YOR184W, strain ser1, hits give low values 1.01 | locus YOR316C, strain cot1, hits give low values 1.02 | locus YPL055C, strain LGE1, hits give low values 1.04 | locus YPR119W, strain clb2, hits give low values 1 | locus YPR141C, strain kar3, hits give low values 1.01 | locus YPR163C, strain tif3, hits give low values 1.02 | locus YPR167C, strain met16, hits give low values 1.01 | strain wtn01, hits give low values 1.04

CO[C@H]1CC=C2CCN3CCC4=C(CC(=O)OC4)[C@]23C1
inactive: [6] 0.99 | [7] 1 | [8] 1.01 | [9] 1.07 | [10] 1.01 | [11] 1.01 | [2] 1.01 | [3] 0.999 | [4] 0.981 | [12] 1.01 | [13] 1.03 | [14] 0.997 | [5] 0.998 | [15] 1.06

Nc1ccn([C@H]2CC[C@@H](CO)O2)c(=O)n1
inactive: [1] 1.01 | [6] 1.01 | [7] 0.988 | [8] 0.994 | [9] 1.01 | [10] 0.987 | [11] 0.989 | [3] 0.993 | [4] 1.04 | [12] 1 | [13] 1 | [14] 0.997 | [15] 1.01
